# Laboratory results published in the supplement of paper PMC6411743.
# ± gives the standard deviation of the averaged measurements. About 6,200 targets were measured; listed, in parts, are those with the largest changes and a random draw of the rest.
# Compound: Nc1ncnc2c1ncn2[C@@H]1O[C@H](COP(=O)(O)OP(=O)(O)NP(=O)(O)O)[C@@H](O)[C@H]1O [adenylyl imidodiphosphate]
# Assay: NP40-soluble protein abundance relative to vehicle (solubility fold change) (ratio); higher = more soluble protein in presence of AMP-PNP
# How it was run: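 In three independent experiments, Jurkat crude lysate made by Dounce homogenisation was treated for 10 min at room temperature and then 3 min at 37 °C with eight concentrations ranging from 0.1 to 10 mM. It was then solubilised with 0.8% NP40 plus benzonase for 60 min at 4 °C and ultracentrifuged. The supernatant was TMT-labelled for LC-MS/MS, and each value is the fold change against the detergent-processed vehicle for the same replicate, using vsn-normalised intensities.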
# Chain of UniProt Q96JP5 (Q96JP5 whole entry, one chain of several): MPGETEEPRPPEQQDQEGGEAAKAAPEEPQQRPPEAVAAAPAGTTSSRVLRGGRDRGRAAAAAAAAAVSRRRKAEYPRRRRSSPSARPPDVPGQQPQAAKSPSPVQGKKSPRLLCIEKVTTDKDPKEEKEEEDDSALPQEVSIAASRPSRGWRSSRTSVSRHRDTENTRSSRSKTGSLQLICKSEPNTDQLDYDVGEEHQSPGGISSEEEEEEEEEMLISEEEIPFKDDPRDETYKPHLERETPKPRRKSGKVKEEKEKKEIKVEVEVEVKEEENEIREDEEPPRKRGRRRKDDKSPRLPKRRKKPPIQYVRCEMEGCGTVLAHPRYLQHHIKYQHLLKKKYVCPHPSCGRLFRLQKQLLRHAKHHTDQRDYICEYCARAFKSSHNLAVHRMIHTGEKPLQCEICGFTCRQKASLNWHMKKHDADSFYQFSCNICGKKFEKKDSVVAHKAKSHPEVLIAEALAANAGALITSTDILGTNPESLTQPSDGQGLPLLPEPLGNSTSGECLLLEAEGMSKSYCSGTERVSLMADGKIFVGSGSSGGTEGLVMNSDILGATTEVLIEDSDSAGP
# Chain of UniProt Q9BRT2 (Q9BRT2 whole entry, one chain of several): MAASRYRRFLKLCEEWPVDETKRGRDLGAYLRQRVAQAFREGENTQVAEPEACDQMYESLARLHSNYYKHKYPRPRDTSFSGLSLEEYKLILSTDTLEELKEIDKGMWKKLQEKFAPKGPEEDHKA
# Chain of UniProt Q96FS4 (Q96FS4 whole entry): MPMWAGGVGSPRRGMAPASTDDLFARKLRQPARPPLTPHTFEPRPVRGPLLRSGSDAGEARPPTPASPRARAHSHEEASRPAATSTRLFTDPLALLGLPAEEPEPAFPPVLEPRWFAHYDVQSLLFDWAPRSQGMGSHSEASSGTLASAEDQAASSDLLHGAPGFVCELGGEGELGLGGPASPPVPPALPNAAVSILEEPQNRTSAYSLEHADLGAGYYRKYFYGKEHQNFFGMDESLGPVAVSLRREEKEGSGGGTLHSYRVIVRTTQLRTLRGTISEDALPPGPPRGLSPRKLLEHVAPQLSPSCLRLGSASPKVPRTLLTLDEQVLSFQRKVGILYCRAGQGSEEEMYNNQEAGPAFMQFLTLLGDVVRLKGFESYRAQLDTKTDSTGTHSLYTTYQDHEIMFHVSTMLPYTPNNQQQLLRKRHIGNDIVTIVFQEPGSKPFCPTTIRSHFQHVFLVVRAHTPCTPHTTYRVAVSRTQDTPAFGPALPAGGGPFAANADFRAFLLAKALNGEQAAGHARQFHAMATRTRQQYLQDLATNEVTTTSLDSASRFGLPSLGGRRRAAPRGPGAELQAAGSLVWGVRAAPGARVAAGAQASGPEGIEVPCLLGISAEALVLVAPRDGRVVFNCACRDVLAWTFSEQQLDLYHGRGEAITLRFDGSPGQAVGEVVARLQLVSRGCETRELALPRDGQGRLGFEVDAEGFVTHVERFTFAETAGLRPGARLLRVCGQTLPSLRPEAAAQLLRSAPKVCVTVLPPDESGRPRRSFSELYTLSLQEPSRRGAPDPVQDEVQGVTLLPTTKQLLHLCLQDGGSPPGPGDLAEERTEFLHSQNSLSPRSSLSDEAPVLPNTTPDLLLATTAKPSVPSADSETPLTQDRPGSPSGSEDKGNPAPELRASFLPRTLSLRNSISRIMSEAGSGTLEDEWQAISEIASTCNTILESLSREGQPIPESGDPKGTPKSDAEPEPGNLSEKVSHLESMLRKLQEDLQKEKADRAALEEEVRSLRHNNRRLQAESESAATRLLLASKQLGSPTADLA
# Chain of UniProt Q9C0B0 (Q9C0B0 whole entry): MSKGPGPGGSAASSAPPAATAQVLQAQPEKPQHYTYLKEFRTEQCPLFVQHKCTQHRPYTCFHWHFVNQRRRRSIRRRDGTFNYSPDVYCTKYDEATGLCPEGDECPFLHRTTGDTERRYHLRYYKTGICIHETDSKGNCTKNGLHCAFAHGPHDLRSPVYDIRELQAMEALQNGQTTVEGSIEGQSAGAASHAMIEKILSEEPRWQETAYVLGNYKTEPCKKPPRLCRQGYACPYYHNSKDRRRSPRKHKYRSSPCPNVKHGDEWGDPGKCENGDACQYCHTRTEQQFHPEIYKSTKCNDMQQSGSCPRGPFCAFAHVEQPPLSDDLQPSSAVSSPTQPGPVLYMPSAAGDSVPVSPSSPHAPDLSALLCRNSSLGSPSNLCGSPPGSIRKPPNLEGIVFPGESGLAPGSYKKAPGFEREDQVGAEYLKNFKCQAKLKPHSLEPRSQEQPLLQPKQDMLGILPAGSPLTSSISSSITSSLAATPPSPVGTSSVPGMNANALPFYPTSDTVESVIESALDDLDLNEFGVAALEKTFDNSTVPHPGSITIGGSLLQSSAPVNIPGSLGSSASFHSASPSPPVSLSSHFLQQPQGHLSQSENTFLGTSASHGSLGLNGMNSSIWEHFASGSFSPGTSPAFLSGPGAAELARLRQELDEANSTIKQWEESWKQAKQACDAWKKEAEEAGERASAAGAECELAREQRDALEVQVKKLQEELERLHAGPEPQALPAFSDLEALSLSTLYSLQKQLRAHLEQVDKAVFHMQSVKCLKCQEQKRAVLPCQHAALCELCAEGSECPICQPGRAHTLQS
# Chain of UniProt Q9Y5Z4 (Q9Y5Z4 whole entry): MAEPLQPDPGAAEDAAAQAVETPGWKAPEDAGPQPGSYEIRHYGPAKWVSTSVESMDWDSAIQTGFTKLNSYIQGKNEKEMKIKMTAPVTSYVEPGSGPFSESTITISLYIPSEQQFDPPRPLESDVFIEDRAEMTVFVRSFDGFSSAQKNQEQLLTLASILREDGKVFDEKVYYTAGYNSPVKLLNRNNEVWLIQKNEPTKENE
# Chain of UniProt Q9NQ29 (Q9NQ29 whole entry): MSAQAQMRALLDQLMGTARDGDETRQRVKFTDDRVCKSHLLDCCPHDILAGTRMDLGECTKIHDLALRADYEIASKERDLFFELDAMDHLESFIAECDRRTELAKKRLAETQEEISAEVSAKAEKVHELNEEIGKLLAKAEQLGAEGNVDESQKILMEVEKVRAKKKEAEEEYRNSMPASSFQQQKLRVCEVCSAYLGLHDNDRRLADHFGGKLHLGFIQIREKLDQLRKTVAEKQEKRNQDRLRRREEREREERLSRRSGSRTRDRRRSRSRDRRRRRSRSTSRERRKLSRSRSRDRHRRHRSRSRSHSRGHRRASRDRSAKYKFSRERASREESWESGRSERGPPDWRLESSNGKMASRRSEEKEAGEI
# Chain of UniProt Q9BYX2 (Q9BYX2 whole entry): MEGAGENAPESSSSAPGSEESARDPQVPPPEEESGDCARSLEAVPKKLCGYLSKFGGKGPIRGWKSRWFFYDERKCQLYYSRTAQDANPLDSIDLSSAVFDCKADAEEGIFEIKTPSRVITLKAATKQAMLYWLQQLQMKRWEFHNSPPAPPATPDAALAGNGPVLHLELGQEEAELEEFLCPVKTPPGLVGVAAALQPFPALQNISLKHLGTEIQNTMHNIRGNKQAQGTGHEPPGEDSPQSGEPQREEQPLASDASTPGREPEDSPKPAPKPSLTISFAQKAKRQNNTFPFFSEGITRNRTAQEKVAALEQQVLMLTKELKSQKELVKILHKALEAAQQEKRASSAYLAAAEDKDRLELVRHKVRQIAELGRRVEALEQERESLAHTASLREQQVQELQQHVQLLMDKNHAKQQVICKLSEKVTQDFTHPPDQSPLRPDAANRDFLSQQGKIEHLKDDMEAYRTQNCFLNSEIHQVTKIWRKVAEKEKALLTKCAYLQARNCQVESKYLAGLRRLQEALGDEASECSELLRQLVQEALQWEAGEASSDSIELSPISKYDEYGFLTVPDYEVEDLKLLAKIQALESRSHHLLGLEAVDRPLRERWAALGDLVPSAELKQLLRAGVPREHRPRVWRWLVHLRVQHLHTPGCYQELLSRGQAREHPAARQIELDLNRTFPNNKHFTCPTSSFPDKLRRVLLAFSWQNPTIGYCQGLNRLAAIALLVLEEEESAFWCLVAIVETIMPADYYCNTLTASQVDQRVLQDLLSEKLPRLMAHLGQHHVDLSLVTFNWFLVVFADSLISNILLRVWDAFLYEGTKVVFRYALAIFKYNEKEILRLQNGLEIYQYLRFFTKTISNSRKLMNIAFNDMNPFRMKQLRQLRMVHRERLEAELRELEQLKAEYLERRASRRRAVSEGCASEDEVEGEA
# Chain of UniProt Q9P0J0 (Q9P0J0 whole entry): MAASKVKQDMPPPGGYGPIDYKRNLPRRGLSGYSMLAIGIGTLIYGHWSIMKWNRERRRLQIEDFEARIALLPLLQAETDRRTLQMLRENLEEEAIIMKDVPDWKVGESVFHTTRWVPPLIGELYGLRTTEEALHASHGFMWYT
# Chain of UniProt Q99615 (Q99615 whole entry): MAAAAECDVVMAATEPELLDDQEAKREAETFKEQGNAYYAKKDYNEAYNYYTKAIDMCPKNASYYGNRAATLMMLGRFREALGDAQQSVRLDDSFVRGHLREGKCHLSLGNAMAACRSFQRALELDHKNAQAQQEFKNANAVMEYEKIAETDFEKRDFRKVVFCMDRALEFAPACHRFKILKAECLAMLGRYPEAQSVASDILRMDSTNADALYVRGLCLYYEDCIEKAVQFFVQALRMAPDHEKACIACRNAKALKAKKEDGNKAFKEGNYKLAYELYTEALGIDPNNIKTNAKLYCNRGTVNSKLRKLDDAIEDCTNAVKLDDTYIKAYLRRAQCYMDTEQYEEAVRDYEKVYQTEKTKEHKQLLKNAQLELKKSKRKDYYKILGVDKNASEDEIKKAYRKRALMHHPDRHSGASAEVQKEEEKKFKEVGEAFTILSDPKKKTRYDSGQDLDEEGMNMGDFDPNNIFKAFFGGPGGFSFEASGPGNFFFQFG
# Chain of UniProt Q9Y2Y0 (Q9Y2Y0 whole entry): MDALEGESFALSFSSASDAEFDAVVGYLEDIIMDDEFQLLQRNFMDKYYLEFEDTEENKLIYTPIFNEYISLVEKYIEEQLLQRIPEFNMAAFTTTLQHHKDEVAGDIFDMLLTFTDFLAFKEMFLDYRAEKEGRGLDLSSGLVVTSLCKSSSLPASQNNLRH
# Chain of UniProt Q9NP97 (Q9NP97 whole entry): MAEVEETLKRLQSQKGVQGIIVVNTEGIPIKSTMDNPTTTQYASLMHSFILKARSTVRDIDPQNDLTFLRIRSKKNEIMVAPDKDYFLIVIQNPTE
Target,NP40-soluble protein abundance (concentration: 1mM),NP40-soluble protein abundance (concentration: 2mM),NP40-soluble protein abundance (concentration: 4mM),NP40-soluble protein abundance (concentration: 6mM),NP40-soluble protein abundance (concentration: 8mM),NP40-soluble protein abundance (concentration: 10mM)
NARS2 (UniProt Q96I59),0.955 ± 0.032,0.904 ± 0.033,0.927 ± 0.036,1 ± 0.048,1 ± 0.011,0.963 ± 0.066
UNK (UniProt Q9C0B0),1.071 ± 0.0069,1.12 ± 0.056,1.11 ± 0.021,1.09 ± 0.072,1.1 ± 0.045,1.11 ± 0.033
ZNF512B (UniProt Q96KM6),1.01 ± 0.017,1.09 ± 0.06,1.1 ± 0.061,1.13 ± 0.044,1.16 ± 0.05,1.17 ± 0.064
UniProt Q9BQ39|A0A087WVC1,1.22 ± 0.068,1.27 ± 0.062,1.35 ± 0.023,1.43 ± 0.04,1.52 ± 0.097,1.5 ± 0.14
MCEE (UniProt Q96PE7),0.998 ± 0.04,1.01 ± 0.04,0.997 ± 0.046,1.06 ± 0.036,1.03 ± 0.08,1.05 ± 0.1
SMARCD1 (UniProt Q96GM5),1.01 ± 0.085,0.97 ± 0.12,1.03 ± 0.11,1.01 ± 0.12,1.03 ± 0.12,1.01 ± 0.12
SRPRB (UniProt Q9Y5M8),1.05 ± 0.021,1.06 ± 0.011,1.04 ± 0.021,1.08 ± 0.014,1.04 ± 0.014,1.08 ± 0.033
UTP11 (UniProt Q9Y3A2),1.02 ± 0.026,1.04 ± 0.037,1.03 ± 0.025,1.05 ± 0.026,1.05 ± 0.018,1.08 ± 0.018
UniProt Q99828|Q99828-2,1.001 ± 0.0091,0.977 ± 0.03,0.993 ± 0.035,0.9794 ± 0.0058,0.949 ± 0.036,0.95 ± 0.025
MECR (UniProt Q9BV79),1.04 ± 0.021,1.21 ± 0.051,1.07 ± 0.011,1.04 ± 0.024,1.048 ± 0.0045,1.05 ± 0.03
WDR3 (UniProt Q9UNX4),1.07 ± 0.015,1.09 ± 0.1,1.33 ± 0.039,1.55 ± 0.026,1.8 ± 0.064,1.78 ± 0.15
UniProt Q9BYX2|Q9BYX2-2,0.981 ± 0.013,0.9921 ± 0.0015,1 ± 0.028,0.985 ± 0.042,0.972 ± 0.012,0.9639 ± 0.0013
RTN4 (UniProt Q9NQC3),1.05 ± 0.014,1.07 ± 0.057,1.04 ± 0.028,1.02 ± 0.014,1.01 ± 0.032,1.03 ± 0.065
PPCS (UniProt Q9HAB8),1.03 ± 0.033,0.981 ± 0.038,1.01 ± 0.028,1.03 ± 0.02,1.03 ± 0.026,1.04 ± 0.021
UniProt Q96RL7|Q96RL7-2|Q96RL7-3|Q96RL7-4,0.982 ± 0.039,0.918 ± 0.098,0.969 ± 0.012,0.916 ± 0.024,0.949 ± 0.022,0.8993 ± 0.0069
OSTC (UniProt Q9NRP0),1.02 ± 0.038,1.02 ± 0.025,1.03 ± 0.049,1.03 ± 0.022,1.039 ± 0.0094,1.04 ± 0.015
AASS (UniProt Q9UDR5),0.9781 ± 0.0043,0.935 ± 0.098,0.969 ± 0.035,0.947 ± 0.021,0.979 ± 0.01,0.939 ± 0.027
UniProt Q9UIG0|Q9UIG0-2,1.04 ± 0.048,1.08 ± 0.055,1.11 ± 0.046,1.23 ± 0.074,1.3 ± 0.11,1.45 ± 0.16
UniProt Q9BZL4-4|Q9BZL4,1 ± 0.033,1.04 ± 0.036,1.01 ± 0.047,0.997 ± 0.023,0.978 ± 0.017,0.999 ± 0.015

Target,NP40-soluble protein abundance (concentration: 1mM),NP40-soluble protein abundance (concentration: 2mM),NP40-soluble protein abundance (concentration: 4mM),NP40-soluble protein abundance (concentration: 6mM),NP40-soluble protein abundance (concentration: 8mM),NP40-soluble protein abundance (concentration: 10mM)
GDE1 (UniProt Q9NZC3),1.01 ± 0.043,1.02 ± 0.034,1.01 ± 0.03,1.01 ± 0.08,0.995 ± 0.05,1.01 ± 0.06
UniProt Q9NPG3|Q9NPG3-2,1.01 ± 0.013,1.05 ± 0.037,1.07 ± 0.021,1.06 ± 0.034,1.06 ± 0.022,1.09 ± 0.067
UniProt Q9NZQ3|Q9NZQ3-3,1.04 ± 0.066,0.9853 ± 0.0064,1.03 ± 0.045,0.984 ± 0.029,1.02 ± 0.047,0.99 ± 0.014
UniProt Q9NQ29|Q9NQ29-3|Q9NQ29-2,1.02 ± 0.04,1.13 ± 0.12,1.11 ± 0.055,1.15 ± 0.027,1.15 ± 0.091,1.35 ± 0.098
BCS1L (UniProt Q9Y276),0.966 ± 0.021,0.874 ± 0.11,0.996 ± 0.024,0.955 ± 0.035,0.982 ± 0.024,0.937 ± 0.035
CCDC124 (UniProt Q96CT7),1.13 ± 0.037,1.29 ± 0.15,1.35 ± 0.058,1.58 ± 0.12,1.86 ± 0.17,2.16 ± 0.25
CPSF2 (UniProt Q9P2I0),1.01 ± 0.016,1 ± 0.053,1.03 ± 0.027,1.03 ± 0.061,1.05 ± 0.035,1.07 ± 0.055
UniProt Q96RG2|Q96RG2-2,0.9919 ± 0.0087,0.997 ± 0.048,1.02 ± 0.011,0.982 ± 0.021,1 ± 0.026,0.996 ± 0.024
UniProt Q96L91|Q96L91-2|Q96L91-3|Q96L91-5,1.03 ± 0.036,1.09 ± 0.038,1.05 ± 0.028,1.05 ± 0.061,1.03 ± 0.057,1.1 ± 0.084
UTP18 (UniProt Q9Y5J1),1.05 ± 0.029,1.07 ± 0.048,1.1 ± 0.044,1.23 ± 0.028,1.28 ± 0.062,1.36 ± 0.05
DNAJC7 (UniProt Q99615),1.02 ± 0.012,1.05 ± 0.052,1.01 ± 0.015,1.03 ± 0.016,1.02 ± 0.013,1.04 ± 0.024
UniProt Q96JP5|A0A0A6YYC7|Q96JP5-2,1.01 ± 0.017,1.05 ± 0.03,1.01 ± 0.021,1.04 ± 0.068,0.987 ± 0.057,1.01 ± 0.046
STUB1 (UniProt Q9UNE7),0.989 ± 0.017,1.02 ± 0.014,0.977 ± 0.018,0.9527 ± 0.0059,0.938 ± 0.018,0.927 ± 0.019
DYNLRB1 (UniProt Q9NP97),0.996 ± 0.011,1.04 ± 0.054,0.977 ± 0.03,1.01 ± 0.018,0.9949 ± 0.0057,1.01 ± 0.02
UniProt Q9Y2Y0|Q9Y2Y0-2,0.982 ± 0.014,0.972 ± 0.026,0.989 ± 0.036,0.988 ± 0.049,0.975 ± 0.032,0.953 ± 0.015
NOP58 (UniProt Q9Y2X3),1.11 ± 0.021,1.17 ± 0.013,1.17 ± 0.014,1.24 ± 0.054,1.32 ± 0.033,1.46 ± 0.057
UniProt Q9NYU2|Q9NYU2-2,0.9826 ± 0.0098,0.9 ± 0.12,0.955 ± 0.034,0.917 ± 0.031,0.936 ± 0.04,0.895 ± 0.036
WDR12 (UniProt Q9GZL7),0.997 ± 0.017,0.928 ± 0.082,0.979 ± 0.011,1 ± 0.028,0.999 ± 0.016,0.94 ± 0.033
TIPIN (UniProt Q9BVW5),0.948 ± 0.06,1.04 ± 0.14,0.933 ± 0.072,0.928 ± 0.063,0.911 ± 0.057,0.929 ± 0.093

Target,NP40-soluble protein abundance (concentration: 1mM),NP40-soluble protein abundance (concentration: 2mM),NP40-soluble protein abundance (concentration: 4mM),NP40-soluble protein abundance (concentration: 6mM),NP40-soluble protein abundance (concentration: 8mM),NP40-soluble protein abundance (concentration: 10mM)
UniProt Q9UBK8|Q9UBK8-2,0.928 ± 0.02,0.881 ± 0.038,0.916 ± 0.041,0.971 ± 0.031,0.94 ± 0.051,0.964 ± 0.049
THRAP3 (UniProt Q9Y2W1),1.11 ± 0.014,1.23 ± 0.1,1.2 ± 0.034,1.31 ± 0.044,1.32 ± 0.028,1.41 ± 0.03
SIPA1 (UniProt Q96FS4),1.01 ± 0.037,1.013 ± 0.003,1.03 ± 0.025,1.05 ± 0.029,1.03 ± 0.036,1.04 ± 0.02
UniProt Q9H2H8|B8ZZ77|Q9H2H8-2,1.04 ± 0.038,1.04 ± 0.032,1.04 ± 0.017,0.998 ± 0.031,1.02 ± 0.018,1.03 ± 0.038
UniProt Q9BRG1|K7EKV4,1.04 ± 0.028,0.957 ± 0.094,1.02 ± 0.063,0.931 ± 0.043,0.982 ± 0.071,0.942 ± 0.099
UniProt Q9NVI7-2,1.08 ± 0.075,1.05 ± 0.073,1.14 ± 0.18,1.29 ± 0.18,1.38 ± 0.24,1.44 ± 0.32
UniProt Q9P0J0|Q9P0J0-2,0.912 ± 0.015,0.851 ± 0.095,0.89 ± 0.021,0.856 ± 0.017,0.877 ± 0.037,0.792 ± 0.047
UniProt Q96RP9|Q96RP9-2,0.99 ± 0.021,0.981 ± 0.031,0.989 ± 0.02,0.976 ± 0.01,0.972 ± 0.022,0.949 ± 0.029
CHMP6 (UniProt Q96FZ7),1.03 ± 0.028,1.05 ± 0.022,1.03 ± 0.038,1.01 ± 0.03,1.02 ± 0.032,0.964 ± 0.033
UniProt Q9Y5B6|Q9Y5B6-2,1.03 ± 0.048,1.05 ± 0.017,1.07 ± 0.057,1.06 ± 0.051,1.07 ± 0.049,1.14 ± 0.053
UniProt Q9Y5V3|Q9Y5V3-2,1 ± 0.08,1 ± 0.059,0.937 ± 0.08,0.869 ± 0.077,0.81 ± 0.027,0.858 ± 0.048
PSMD1 (UniProt Q99460),0.902 ± 0.044,0.887 ± 0.06,0.851 ± 0.094,0.863 ± 0.11,0.848 ± 0.098,0.847 ± 0.13
RAB23 (UniProt Q9ULC3),0.9714 ± 0.0024,0.9596 ± 0.0092,0.974 ± 0.029,1.01 ± 0.029,1.03 ± 0.044,1 ± 0.018
UniProt Q9H0S4|Q9H0S4-2,0.994 ± 0.061,0.981 ± 0.022,1.11 ± 0.089,1.25 ± 0.12,1.39 ± 0.13,1.46 ± 0.14
SUPT16H (UniProt Q9Y5B9),1.03 ± 0.016,1.01 ± 0.023,1.1 ± 0.049,1.24 ± 0.053,1.33 ± 0.055,1.46 ± 0.12
UniProt Q9BRT2|V5IRT4,1.03 ± 0.022,1.13 ± 0.11,1.03 ± 0.016,1.0141 ± 0.00091,1.025 ± 0.0039,1.011 ± 0.0053
HEBP2 (UniProt Q9Y5Z4),0.978 ± 0.012,0.9687 ± 0.0064,0.952 ± 0.023,0.957 ± 0.021,0.964 ± 0.018,0.926 ± 0.042
UniProt Q9HCJ0|Q9HCJ0-2,1.043 ± 0.0013,1.033 ± 0.0035,1.01 ± 0.013,1.01 ± 0.022,1 ± 0.016,1.02 ± 0.02
